Test results as given in the OligoGym collection.
Further: reference of the scale not given here.

What follows are sequences tested against AATK (assay: pooled miR-30 sensor sort-seq; sequence = guide strand). Details: shRNA.
With TTCTGATCTCAGCGGAACCGGG the sensor-assay potency score (higher = more potent) was -1.21.
TCGGTAGGGATTCTTCTCGTTG showed a sensor-assay potency score (higher = more potent) of -0.77.
AACTGCATCACCTCGTACCAGC showed a sensor-assay potency score (higher = more potent) of -1.29.
ATAGTCACCAATCTTCACCGTC showed a sensor-assay potency score (higher = more potent) of 0.047.
TAGCTCATCCTCGCCAGTCAGC was tested, and the sensor-assay potency score (higher = more potent) was -1.1.
For TTGTACTCAAAATTGAGGCCTC, the sensor-assay potency score (higher = more potent) was 0.126.
TAGTCCTCTCTGTACTTGCAGT showed a sensor-assay potency score (higher = more potent) of -1.18.
For TTCACCGTCAGGTCAGCCGTGA, the sensor-assay potency score (higher = more potent) was -0.0686.
For TTGCGTTCCAGGTCCTCGCAGA, the sensor-assay potency score (higher = more potent) was -0.188.

The sequences below were run against ABCA10 in the same assay as above. Details: shRNA.
Work on TTATTTTTTCTCCACTTGCGAA yielded a sensor-assay potency score (higher = more potent) of -1.28.
In the case of TTATTAACGATTAACAGGCTGG, the sensor-assay potency score (higher = more potent) is reported as -0.301.
TATTCTTTTATAACATTTCTGA was tested, and the sensor-assay potency score (higher = more potent) was 0.0597.
In the case of TTCTTTTATAACATTTCTGATT, the sensor-assay potency score (higher = more potent) is reported as -1.16.
TATCACTAAATATAACTCCCAC showed a sensor-assay potency score (higher = more potent) of -0.516.
TTCATTTATTCTATTGTCCAGA showed a sensor-assay potency score (higher = more potent) of -0.279.
Sequence TTAGACAGAAATACTTTCCTAT has a sensor-assay potency score (higher = more potent) of 0.661.
For TTTATTTTAGCAAATACCCTGA, the sensor-assay potency score (higher = more potent) was -0.0638.
TTCTTCTTCGGGCTCTTCCGGA was tested, and the sensor-assay potency score (higher = more potent) was -0.863.
For TTTATCATCAACATTTCCCAGC, the sensor-assay potency score (higher = more potent) was -0.195.
TTGAACATCTTCATCTTCTTCT was tested, and the sensor-assay potency score (higher = more potent) was 1.07.

These sequences were tested against ABCB11 in the same assay as above. Details: shRNA.
For TTAGCTTTTGCATAACTTGGGG, the sensor-assay potency score (higher = more potent) was -0.00733.
With TACAACTGCAGAGATCACCCTG the sensor-assay potency score (higher = more potent) was 0.317.
TAGACTTATGATCTACAACAGC showed a sensor-assay potency score (higher = more potent) of -1.33.
TTTGCTGTCATGACCATCTATC gave a sensor-assay potency score (higher = more potent) of -0.277.
In the case of TAGCTTTTGCATAACTTGGGGT, the sensor-assay potency score (higher = more potent) is reported as 0.0681.
Work on TTCTTCTCATCTTGTAACCTTG yielded a sensor-assay potency score (higher = more potent) of -0.836.
Sequence TTCTTGTAACTCAACGTCGTAG has a sensor-assay potency score (higher = more potent) of -0.168.
TTGCACTCAGTACAACTGCAGA was tested, and the sensor-assay potency score (higher = more potent) was -1.15.
TAACCATCTTCTGACATGCAGT gave a sensor-assay potency score (higher = more potent) of -1.16.
Sequence TAGAGTGAAGTAAACACCTTTC has a sensor-assay potency score (higher = more potent) of -0.144.
For TTGACTATCATCCCGATCTGAG, the sensor-assay potency score (higher = more potent) was -0.211.

The sequences below were run against ABCD4 in the same assay as above. Details: shRNA.
Work on TAGAAGAGTCGGGCAAAGGAGA yielded a sensor-assay potency score (higher = more potent) of -1.06.
Work on TGCGATGACAACGTAACTCAGG yielded a sensor-assay potency score (higher = more potent) of -0.631.
ATCGGCAGAACCTGAGTCGGGG showed a sensor-assay potency score (higher = more potent) of -0.759.
Work on ATACCAGTTCCAGTCCACCTGC yielded a sensor-assay potency score (higher = more potent) of -0.984.
TCGATCTTCGCTGTCAGTCCTC gave a sensor-assay potency score (higher = more potent) of -0.221.
TTCGCTGTCAGTCCTCCTGGTC showed a sensor-assay potency score (higher = more potent) of -0.858.
With TAGTCAAAGGTGTTGATGCCGA the sensor-assay potency score (higher = more potent) was -0.776.
TTACAGATCTCACACTTCCAGA showed a sensor-assay potency score (higher = more potent) of -0.864.
ATGAGCTGGGTGAAGCAGCTGA gave a sensor-assay potency score (higher = more potent) of -0.109.
